Values joined by “and” are separate entries in the source; they are usually repeats but may differ in a detail not shown here. Identical values can stand only once. Inconclusive results are not listed. Active and inactive are the calls of the source. Calls follow the shape of the dose curve; as a rule, active = well fitted inhibition curve with a large enough effect; inconclusive = small, poorly fitted or top-dose-only effect; inactive = no such curve, though single readings can be large or run the other way.

The source of these data is PubChem BioAssay (NCATS).
% is scaled to controls: 0 for no effect and ±100 for the full control effect; potency is read from the fitted curve at half-maximal effect.

Cytochrome P450 2D6 (Homo sapiens), sequence (P10635 whole entry, looked up): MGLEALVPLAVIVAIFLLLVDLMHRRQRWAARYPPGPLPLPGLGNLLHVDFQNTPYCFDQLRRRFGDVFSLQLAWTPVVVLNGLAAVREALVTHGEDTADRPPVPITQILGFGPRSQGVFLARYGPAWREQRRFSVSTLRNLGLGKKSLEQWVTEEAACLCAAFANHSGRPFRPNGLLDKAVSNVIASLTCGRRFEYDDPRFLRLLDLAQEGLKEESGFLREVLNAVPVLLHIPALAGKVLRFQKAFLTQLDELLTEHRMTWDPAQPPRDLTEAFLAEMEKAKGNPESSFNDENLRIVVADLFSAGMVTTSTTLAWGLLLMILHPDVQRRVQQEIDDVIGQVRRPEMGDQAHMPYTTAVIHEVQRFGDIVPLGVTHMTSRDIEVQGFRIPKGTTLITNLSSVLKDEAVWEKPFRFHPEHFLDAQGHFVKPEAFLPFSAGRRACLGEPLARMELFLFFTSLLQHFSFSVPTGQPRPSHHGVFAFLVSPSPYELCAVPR

The test addresses Cytochrome P450 2D6 (Homo sapiens) (UniProt P10635). Kind of test: qHTS Assay for Inhibitors and Substrates of Cytochrome P450 2D6 (AID 891). Also: nearly all actives have a fitted effect of over 60% in size. The note with it: recombinant CYP2D6, luciferin-ME EGE luminescence; series mostly up to 57.1 µM. Here is the method: NIH Molecular Libraries Screening Centers Network [MLSCN]
NIH Chemical Genomics Center [NCGC]
The P450 gene superfamily is involved in the metabolism and clearance of xenobiotics. This assay used human CYP2D6 to measure the demethylation of ethylene glycol ester of luciferin 6' methyl ether (Luciferin-ME EGE; […]) to luciferin. The luciferin is then measured by luminescence after the addition of a luciferase detection reagent. Luciferin-ME EGE concentration in the assay was equal to its Km for CYP2D6. Inhibitors and some substrates limit the production of luciferin, and decrease measured luminescence.
NCGC Assay Protocol Summary:
Two uL of enzyme and substrate mix (final concentrations: 5nM CYP2D6, 30uM Luciferin-ME EGE, 100mM KPO4) were dispensed into a white, solid bottom 1536-well microtiter plate. 23nL of compound was transferred by a pin tool. The plate was incubated at room temperature for 10 min. Two uL of an NADPH regeneration solution (Promega supplied reagent) was dispensed and the reaction was allowed to continue for 60 min at room temperature. Then the reaction was stopped by reconstituted luciferin detection buffer. After another 20 min of incubation the plate was read on the ViewLux (Perkin Elmer) at 60 sec exposure and 2x2 binning. This protocol was carried out with Promega-Glo reagents and further information can be found at http://www.promega.com/tbs/tb325/tb325.pdf. Data were normalized to the to AC100 inhibition (1.43 uM quinidine).
Keywords: P450, CYP2D6, Luciferase, MLSMR, MLSCN, NIH Roadmap, qHTS, NCGC
Turning to `CN1CCC[C@@H](CC2c3ccccc3Sc3ccccc32)C1`, the Potency was 316 nM (active).

Turning to `C/C(=C\CNc1ncnc2nc[nH]c12)CO`, the Potency entry is “inactive”.

With `c1ccc2c3c([nH]c2c1)[C@@H]1[C@H]2CC[C@H]([C@H]4CCCN[C@H]42)N1CC3`, the Potency was 7940 nM (active).

Consider `CC(C)(C)NC[C@@H](O)COc1ccccc1C1CCCC1`, for which the Potency was 2510 nM (active).

On to `O=c1cc(-c2cccc(O)c2)oc2cc(O)ccc12`, for which the Potency result is “inactive”.

For the molecule `Clc1ccc([C@H](Cn2ccnc2)OCc2csc3c(Cl)cccc23)c(Cl)c1`, the Potency was 5010 nM (active).

For `Clc1ccc(CC[C@H](Cn2ccnc2)Sc2c(Cl)cccc2Cl)cc1`, the Potency is 1260 nM (active).

Take `CNCCC=C1c2ccccc2C=Cc2ccccc21`: the Potency was 5010 nM (active).

On to `CC(=O)N[C@H](CS)C(=O)O`, for which the Potency result was “inactive”.

In the case of `C[N+](C)(CCCOc1ccccc1)c1ccccc1`, the Potency is 15.8 nM (active).

In the case of `Cn1c(-c2ccc3c(c2)OCO3)cc(=O)c2ccccc21`, the Potency is 1580 nM (active).

Turning to `CN(C)c1ccc(-c2nccc(NCc3ccccc3)n2)cc1`, the Potency was 3160 nM (active).

As for `COc1cc2ccc(=O)oc2c(O)c1O`, the Potency entry was “inactive”.

Take `CCCC[C@H](CC)CN1CN(C[C@@H](CC)CCCC)CC(C)(N)C1`: the Potency was 1260 nM (active).

`O=C(Nc1ccccc1)OC[C@H](CN1CCCCC1)OC(=O)Nc1ccccc1`: the Potency is 398 nM (active).

Regarding `NCCC(=O)N[C@@H](Cc1cnc[nH]1)C(=O)O`, the Potency entry is “inactive”.

Take `CCN(CC)CCOC(=O)[C@@H](c1ccccc1)C1CCCCC1`: the Potency was 631 nM (active).

For the molecule `CN1CCN([C@@H](c2ccccc2)c2ccc(Cl)cc2)CC1`, the Potency was 2000 nM (active).

For `O[C@@](CCN1CCCCC1)(c1ccccc1)[C@@H]1C[C@H]2C=C[C@@H]1C2`, the Potency is 2000 nM (active).

With `CN1CCCN([C@@H](c2ccccc2)c2ccc(Cl)cc2)CC1`, the Potency was 251 nM (active).

Consider `CC(C)(N=NC(C)(C)C(=N)N)C(=N)N`, for which the activity change, negative = inhibition was 23.6% [at 11.4 µM] (inactive).

For the molecule `CC/C=C\C[C@H]1C(=O)CC[C@@H]1CC(=O)O`, the Potency result was “inactive”.

Consider `C1CCC(C(C[C@@H]2CCCCN2)C2CCCCC2)CC1`, for which the Potency was 501 nM (active).

On to `Cc1cccc(CN2CCN([C@@H](c3ccccc3)c3ccc(Cl)cc3)CC2)c1`, for which the Potency is 3160 nM (active).

As for `C[C@H](NCCC(c1ccccc1)c1ccccc1)c1ccccc1`, the Potency was 158 nM (active).

Turning to `NC(=O)c1ccc[n+]([C@@H]2O[C@H](COP(=O)([O-])OP(=O)(O)OC[C@H]3O[C@@H](n4cnc5c(N)ncnc54)[C@@H](O)[C@@H]3O)[C@@H](O)[C@@H]2O)c1`, the Potency result is “inactive”.

Turning to `Cc1onc(-c2c(Cl)cccc2Cl)c1C(=O)N[C@H]1C(=O)N2[C@H]1SC(C)(C)[C@H]2C(=O)O`, the Potency entry is “inactive”.

For `CN(C/C=C\c1ccccc1)Cc1cccc2ccccc12`, the Potency is 251 nM (active).

Consider `COc1ccc2c(c1)N(C[C@@H](C)CN(C)C)c1ccccc1S2`, for which the Potency was 63.1 nM (active).

Regarding `CC[N+](CC)(CC)CC[C@](O)(c1ccccc1)C1CCCCC1`, the Potency was 20 nM (active).

As for `C[C@H](N[C@@H](C)COc1ccccc1)[C@H](O)c1ccc(O)cc1`, the Potency was 316 nM (active).

In the case of `Nc1ncnc2c1ncn2[C@@H]1O[C@H](COP(=O)(O)O)[C@@H](O)[C@@H]1O`, the Potency result was “inactive”.

For `C[C@@H](Cc1cccc(C(F)(F)F)c1)NCCOC(=O)c1ccccc1`, the Potency is 15.8 nM (active).

Consider `C[C@@H](CN1c2ccccc2Sc2ccccc21)N(C)C`, for which the Potency was 2 µM (active) and 316 nM (active).

With `COc1ccc(CNc2ncncc2-c2ccccc2CN(C)C)c(OC)c1`, the Potency was 2510 nM (active).

Take `CCN(CC)[C@@H](C)CN1c2ccccc2Sc2ccccc21`: the Potency is 158 nM (active).

`Cc1cc2ccc(=O)oc2cc1OC[C@@H](O)C(C)(C)O`: the Potency entry is “inactive”.

For `C[C@H]1CC[C@@H]2[C@@H](C)[C@H]3[C@H](C[C@H]4[C@@H]5CC=C6C[C@@H](O[C@]7(O[C@H]8O[C@@H](C)[C@@H](O)[C@@H](O)[C@@H]8O)C[C@@H](O[C@@H]8O[C@H](CO)[C@@H](O)[C@H](O)[C@@H]8O)[C@@H](O)[C@H](CO)O7)CC[C@]6(C)[C@H]5CC[C@@]34C)N2C1`, the Potency entry is “inactive”.
